In the supplement of paper PMC10849652:
About 7,900 targets were measured; listed, in parts, are those with a hit and a random draw of the rest. About 0.6% of all pairs of compound and target were hits. Values without a mark were called inactive.

What was measured:
Test in all cases: log2 fold change, soluble protein after heating vs DMSO (PISA); higher = thermal stabilisation; K562 cells, 10 uM, 30 min; active = over 0.2 and 3.5 SD of the protein, either way, in both replicates (recomputed)
[1] = compound: C#Cc1cccc(Nc2ncnc3cc(OCCOC)c(OCCOC)cc23)c1 [erlotinib]
Summary of the method: (§1)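 K562 cells (2×10^6 cells/mL) were treated with 10 μM compound for 30 min, and aliquots were heated for 3 min over 48°C-58°C. Pooled aliquots were extracted in PBS with 0.5% NP-40 at 4°C, and the supernatant after 21,000xg for 90 min was measured by TMTpro 16plex LC-MS/MS with channel sums equalised. Reported thermal stability, relative to control samples and from duplicates, is a log2 fold change.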

[2] = compound: C/C(=N\NC(=O)C1=CC(=CC=C1)S(=O)(=O)N2CCOCC2)/C3=C(C=CC(=C3)Cl)O
Summary of the method: as §1

[3] = compound: C1=CC(=C(C=C1Cl)C2=NC3=NC=CN=C3C(=N2)NC4=CC=NC=C4)F
Summary of the method: as §1

[4] = compound: C1=CC(=CC=C1C2=NC3=C(N2)C=C(C=C3)C(=O)N)OC4=CC=C(C=C4)Cl
Summary of the method: as §1

[5] = compound: C1=CC2=C(C=CC(=C2)/C=C\3/C(=O)NC(=NCC4=CC=CS4)S3)N=C1
Summary of the method: as §1

[6] = compound: C1=CC2=NC=CN=C2C=C1/C=C/3\C(=O)NC(=O)S3
Summary of the method: as §1

[7] = compound: C1=CC=C(C=C1)C2=NC(=C(N2)C3=CC=NC=C3)C4=CC(=C(C=C4)Cl)O
Summary of the method: as §1

[8] = compound: C1=CC=C2C(=C1)C3=NNC4=CC=CC(=C43)C2=O
Summary of the method: as §1

[9] = compound: C1CCN(C1)C(=O)NC2=CC=CC(=C2)NC3=NC=C(C(=N3)NCCC4=CN=CN4)Br
Summary of the method: as §1

[10] = compound: C1CN(CCC1(CC2=CC=C(C=C2)Cl)N)C3=NC=NC4=C3C=CN4
Summary of the method: as §1

UniProt P0CG48, sequence (P0CG48 whole entry, looked up): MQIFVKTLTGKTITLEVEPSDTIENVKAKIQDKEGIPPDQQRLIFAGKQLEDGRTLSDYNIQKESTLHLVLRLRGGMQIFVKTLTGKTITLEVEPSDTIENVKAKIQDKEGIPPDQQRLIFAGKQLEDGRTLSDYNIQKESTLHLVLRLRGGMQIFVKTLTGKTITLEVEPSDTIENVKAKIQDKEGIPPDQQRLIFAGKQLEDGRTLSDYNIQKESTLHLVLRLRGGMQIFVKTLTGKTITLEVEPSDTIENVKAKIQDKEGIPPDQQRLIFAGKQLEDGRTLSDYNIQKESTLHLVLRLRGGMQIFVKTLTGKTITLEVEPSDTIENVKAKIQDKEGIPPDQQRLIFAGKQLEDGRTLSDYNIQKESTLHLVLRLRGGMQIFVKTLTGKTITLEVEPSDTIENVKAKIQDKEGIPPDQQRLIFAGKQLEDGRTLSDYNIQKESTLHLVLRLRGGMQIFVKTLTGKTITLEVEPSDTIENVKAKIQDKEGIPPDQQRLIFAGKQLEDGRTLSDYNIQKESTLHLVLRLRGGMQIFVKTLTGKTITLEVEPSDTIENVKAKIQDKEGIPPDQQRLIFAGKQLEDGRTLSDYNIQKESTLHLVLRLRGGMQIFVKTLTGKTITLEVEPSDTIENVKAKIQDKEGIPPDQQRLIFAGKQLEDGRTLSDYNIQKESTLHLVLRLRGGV
UniProt Q969X6, sequence (Q969X6 whole entry, looked up): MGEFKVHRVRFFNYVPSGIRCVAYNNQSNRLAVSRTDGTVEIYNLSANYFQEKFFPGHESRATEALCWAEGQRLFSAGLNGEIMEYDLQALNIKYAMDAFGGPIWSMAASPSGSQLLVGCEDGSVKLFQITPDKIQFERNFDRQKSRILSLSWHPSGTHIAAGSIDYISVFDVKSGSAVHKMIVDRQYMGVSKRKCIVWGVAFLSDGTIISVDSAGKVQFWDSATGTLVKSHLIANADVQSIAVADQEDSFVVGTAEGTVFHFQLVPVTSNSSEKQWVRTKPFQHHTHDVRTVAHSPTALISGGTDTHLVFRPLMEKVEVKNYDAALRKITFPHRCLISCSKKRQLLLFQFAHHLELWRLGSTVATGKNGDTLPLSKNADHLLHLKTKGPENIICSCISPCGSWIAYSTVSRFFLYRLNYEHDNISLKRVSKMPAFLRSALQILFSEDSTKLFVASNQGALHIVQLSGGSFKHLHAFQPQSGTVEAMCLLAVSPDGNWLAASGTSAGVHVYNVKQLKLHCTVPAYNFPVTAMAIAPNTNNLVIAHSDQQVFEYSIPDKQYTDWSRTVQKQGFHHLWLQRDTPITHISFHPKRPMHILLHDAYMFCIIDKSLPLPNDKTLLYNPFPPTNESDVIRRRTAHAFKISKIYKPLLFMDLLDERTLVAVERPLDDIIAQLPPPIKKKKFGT
UniProt P68366, sequence (P68366 whole entry, looked up): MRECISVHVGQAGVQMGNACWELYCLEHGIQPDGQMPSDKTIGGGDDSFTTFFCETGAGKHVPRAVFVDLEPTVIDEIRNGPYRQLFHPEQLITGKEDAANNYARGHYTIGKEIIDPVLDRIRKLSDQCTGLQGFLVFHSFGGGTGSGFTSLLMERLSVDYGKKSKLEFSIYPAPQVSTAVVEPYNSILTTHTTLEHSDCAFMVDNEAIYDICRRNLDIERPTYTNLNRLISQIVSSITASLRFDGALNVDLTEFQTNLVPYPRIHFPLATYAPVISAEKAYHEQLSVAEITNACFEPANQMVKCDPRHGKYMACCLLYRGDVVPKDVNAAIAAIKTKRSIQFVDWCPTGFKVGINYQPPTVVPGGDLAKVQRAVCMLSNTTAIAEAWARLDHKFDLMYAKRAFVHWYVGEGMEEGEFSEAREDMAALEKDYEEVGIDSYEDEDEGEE
UniProt Q8N3P4, sequence (Q8N3P4 whole entry, looked up): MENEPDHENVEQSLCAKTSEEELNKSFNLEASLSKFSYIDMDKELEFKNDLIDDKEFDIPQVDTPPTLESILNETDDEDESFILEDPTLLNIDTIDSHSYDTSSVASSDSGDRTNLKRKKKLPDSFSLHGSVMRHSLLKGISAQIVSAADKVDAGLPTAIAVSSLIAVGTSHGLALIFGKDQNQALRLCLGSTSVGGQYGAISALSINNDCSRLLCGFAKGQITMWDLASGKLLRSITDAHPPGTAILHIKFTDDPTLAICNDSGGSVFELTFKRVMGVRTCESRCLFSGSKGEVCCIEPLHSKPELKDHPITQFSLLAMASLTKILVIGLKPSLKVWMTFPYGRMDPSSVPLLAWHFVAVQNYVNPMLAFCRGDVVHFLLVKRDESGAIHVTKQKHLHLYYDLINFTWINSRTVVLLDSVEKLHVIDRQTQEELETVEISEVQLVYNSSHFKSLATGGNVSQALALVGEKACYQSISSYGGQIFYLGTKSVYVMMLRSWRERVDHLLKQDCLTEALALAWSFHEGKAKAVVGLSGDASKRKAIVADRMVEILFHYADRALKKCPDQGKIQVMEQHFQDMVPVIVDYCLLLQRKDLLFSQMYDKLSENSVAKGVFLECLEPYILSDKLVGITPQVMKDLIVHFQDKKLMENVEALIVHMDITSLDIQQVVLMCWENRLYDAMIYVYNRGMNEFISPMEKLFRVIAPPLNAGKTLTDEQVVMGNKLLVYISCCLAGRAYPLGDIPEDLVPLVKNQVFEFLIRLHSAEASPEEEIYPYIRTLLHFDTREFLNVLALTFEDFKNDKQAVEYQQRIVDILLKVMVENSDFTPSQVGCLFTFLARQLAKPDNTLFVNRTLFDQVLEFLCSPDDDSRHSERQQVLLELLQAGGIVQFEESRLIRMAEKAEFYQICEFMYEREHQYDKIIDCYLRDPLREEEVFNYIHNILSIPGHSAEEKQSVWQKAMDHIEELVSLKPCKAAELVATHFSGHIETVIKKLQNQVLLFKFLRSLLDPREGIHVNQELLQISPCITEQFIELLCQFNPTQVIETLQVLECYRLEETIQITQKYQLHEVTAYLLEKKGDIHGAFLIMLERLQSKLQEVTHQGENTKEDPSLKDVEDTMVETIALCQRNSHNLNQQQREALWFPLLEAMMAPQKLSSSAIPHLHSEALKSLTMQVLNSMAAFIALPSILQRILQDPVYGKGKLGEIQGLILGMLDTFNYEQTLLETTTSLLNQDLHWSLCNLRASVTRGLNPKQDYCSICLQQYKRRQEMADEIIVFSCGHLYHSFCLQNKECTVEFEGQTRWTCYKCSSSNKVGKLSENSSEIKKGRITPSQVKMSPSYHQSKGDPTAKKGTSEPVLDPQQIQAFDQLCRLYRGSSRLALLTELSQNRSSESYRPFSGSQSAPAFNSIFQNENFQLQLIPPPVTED
UniProt Q9NQZ2, sequence (Q9NQZ2 whole entry, looked up): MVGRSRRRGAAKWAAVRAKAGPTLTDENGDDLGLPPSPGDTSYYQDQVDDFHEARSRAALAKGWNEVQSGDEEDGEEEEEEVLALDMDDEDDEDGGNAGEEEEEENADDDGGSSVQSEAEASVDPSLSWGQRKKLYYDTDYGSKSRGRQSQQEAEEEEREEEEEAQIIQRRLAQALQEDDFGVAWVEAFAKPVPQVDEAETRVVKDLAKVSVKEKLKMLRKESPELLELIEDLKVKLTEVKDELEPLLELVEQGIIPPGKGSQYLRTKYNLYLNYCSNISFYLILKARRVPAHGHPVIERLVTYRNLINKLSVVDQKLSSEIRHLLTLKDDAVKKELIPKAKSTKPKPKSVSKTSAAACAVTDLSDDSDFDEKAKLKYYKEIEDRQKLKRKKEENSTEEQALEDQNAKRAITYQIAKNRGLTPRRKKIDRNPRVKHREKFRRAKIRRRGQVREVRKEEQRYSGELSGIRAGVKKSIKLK
UniProt Q15629, sequence (Q15629 whole entry, looked up): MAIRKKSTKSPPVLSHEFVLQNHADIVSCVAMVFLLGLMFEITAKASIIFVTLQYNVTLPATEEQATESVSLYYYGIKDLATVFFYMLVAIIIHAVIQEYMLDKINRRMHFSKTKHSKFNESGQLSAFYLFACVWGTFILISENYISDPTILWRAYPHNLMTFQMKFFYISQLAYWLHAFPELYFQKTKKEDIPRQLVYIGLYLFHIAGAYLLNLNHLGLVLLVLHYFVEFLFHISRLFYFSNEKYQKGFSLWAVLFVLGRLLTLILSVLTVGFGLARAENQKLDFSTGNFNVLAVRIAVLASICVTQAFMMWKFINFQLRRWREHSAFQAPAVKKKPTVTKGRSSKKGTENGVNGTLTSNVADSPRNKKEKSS
UniProt Q96AJ9, sequence (Q96AJ9 whole entry, looked up): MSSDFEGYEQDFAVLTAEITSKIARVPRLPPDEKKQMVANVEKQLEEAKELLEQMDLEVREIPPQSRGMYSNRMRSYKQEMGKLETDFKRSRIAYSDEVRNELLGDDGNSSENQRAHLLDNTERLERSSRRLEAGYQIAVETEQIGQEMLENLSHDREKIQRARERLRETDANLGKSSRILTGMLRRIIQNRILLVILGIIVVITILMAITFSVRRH
UniProt Q7Z7N9, sequence (Q7Z7N9 whole entry, looked up): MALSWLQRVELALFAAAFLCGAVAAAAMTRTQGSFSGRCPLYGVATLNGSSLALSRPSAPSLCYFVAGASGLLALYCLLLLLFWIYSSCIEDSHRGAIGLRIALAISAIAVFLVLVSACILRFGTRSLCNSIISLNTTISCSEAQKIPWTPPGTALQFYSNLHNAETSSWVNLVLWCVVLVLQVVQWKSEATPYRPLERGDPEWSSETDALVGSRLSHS
UniProt Q8NDZ6, sequence (Q8NDZ6 whole entry, looked up): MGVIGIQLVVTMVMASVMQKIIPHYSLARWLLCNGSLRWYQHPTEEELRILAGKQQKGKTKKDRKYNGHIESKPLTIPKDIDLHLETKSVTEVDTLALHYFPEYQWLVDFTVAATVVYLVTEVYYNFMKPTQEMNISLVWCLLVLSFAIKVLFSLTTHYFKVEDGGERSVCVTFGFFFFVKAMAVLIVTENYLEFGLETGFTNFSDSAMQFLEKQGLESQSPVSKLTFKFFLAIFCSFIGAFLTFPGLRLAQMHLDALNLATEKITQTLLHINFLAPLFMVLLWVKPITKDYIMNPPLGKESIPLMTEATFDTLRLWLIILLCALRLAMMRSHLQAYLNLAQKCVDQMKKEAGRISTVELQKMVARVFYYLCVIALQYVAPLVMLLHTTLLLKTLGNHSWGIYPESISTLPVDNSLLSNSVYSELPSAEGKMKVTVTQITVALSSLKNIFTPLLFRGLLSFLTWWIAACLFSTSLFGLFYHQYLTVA

Target	log2 fold change [1]	log2 fold change [2]	log2 fold change [3]	log2 fold change [4]	log2 fold change [5]	log2 fold change [6]	log2 fold change [7]	log2 fold change [8]	log2 fold change [9]	log2 fold change [10]
UBA52 (UniProt P62987)	-0.113	-0.266	-0.659	0.093	-0.311	-0.024	-0.029	-0.082	0.165	-0.04
UBAP1 isoform 4 (UniProt Q9NZ09)	0.001	0.127	0.013	0.049	0.025	0.027	-0.02	0.024	0.058	-0.093
TSEN2 (UniProt Q8NCE0)	0.08	-0.001	-0.016	0.029	0.041	0.098	0.023	0.023	-0.04	0.061
TMEM189-UBE2V1 (UniProt I3L0A0)	-0.014	0.025	0.015	0.019	0.055	-0.047	0.028	-0.009	0.02	0.058
TRABD (UniProt Q9H4I3)	-0.057	-0.023	-0.029	0.016	0.032	-0.049	0.121	0.074	-0.077	0.071
VPS52 (UniProt Q8N1B4)	0.019	0.048	-0.029	0.067	0.032	0.031	0.004	0.079	-0.033	-0.051
TRIP10 (UniProt Q15642)	0.052	0.015	0.203	0.022	0.013	-0.025	0.044	0.011	0.013	-0.026
UBC (UniProt P0CG48)	-0.007	-0.021	-0.004	0.011	0.024	-0.044	-0.054	0.009	0.043	-0.041
TMEM161B (UniProt Q8NDZ6)	0.037	-0.074	0.013	-0.021	-0.054	0.018	0.159	-0.026	-0.053	-0.03
VPS8 (UniProt Q8N3P4)	0.005	0.036	0.017	-0.024	0.016	0.031	0.041	0.012	0.026	0.027
XPNPEP1 isoform 3 (UniProt Q9NQW7)	-0.005	-0.069	0.067	0.022	0.076	-0.003	0.048	0.04	0	0.033
WDR7 (UniProt Q9Y4E6)	0.06	0.074	0.065	-0.049	0.092	-0.001	0.099	0.028	-0.009	-0.02
VTI1A (UniProt Q96AJ9)	-0.07	0.026	-0.037	-0.014	0.015	0.087	-0.055	-0.002	0.019	0.005
WNK1 isoform 7 (UniProt Q9H4A3)	0.043	0.014	0.012	-0.003	0.026	0.006	-0.046	0.021	-0.028	-0.02
TRAM1 (UniProt Q15629)	0.059	0.016	-0.028	-0.088	0.015	0.065	0.144	-0.151	0.105	0
TUBA4A (UniProt P68366)	0.016	0.048	0.048	-0.038	0.069	-0.04	-0.037	0.027	-0.015	0.075
WDR11 (UniProt Q9BZH6)	0.103	-0.081	0.145	-0.004	0.115	0.067	-0.168	0.005	0.091	0.023
TTC38 (UniProt Q5R3I4)	0.749 (active)	0.032	0.082	0.072	0.021	-0.002	0.035	0.09	-0.06	0.025
TMEM263 (UniProt Q8WUH6)	0.093	0.024	0.024	-0.012	0.058	-0.013	0.02	-0.101	0.036	0.022
VAMP7 (UniProt P51809)	-0.02	0.003	0.077	0.005	0.016	0.007	0.065	-0.001	0.001	0.03
UHRF1BP1 (UniProt Q6BDS2)	-0.018	-0.01	0.011	0.033	0.001	0.008	-0.017	-0.009	-0.013	0.008
UTP4 (UniProt Q969X6)	-0.05	-0.07	-0.009	0.005	-0.082	0.026	-0.022	0.012	0	0.06
VPS41 (UniProt P49754)	-0.022	0.076	-0.049	-0.018	0.086	0.056	0.004	0.031	0.043	-0.058
UTP3 (UniProt Q9NQZ2)	-0.098	-0.076	-0.748	0.063	-0.068	0	-0.255	-0.004	0.006	-0.203
UGDH (UniProt O60701)	0.004	0.134	0.128	0.023	0.046	-0.174	0.017	0.043	-0.063	0.009
TOE1 (UniProt Q96GM8)	-0.029	-0.151	-0.267	-0.056	0.002	0.005	-0.05	-0.035	-0.021	-0.107
TRIM28 (UniProt Q13263)	0.001	0.077	0.041	-0.023	-0.021	0.018	-0.023	0.004	-0.013	-0.026
VPS53 isoform 4 (UniProt Q5VIR6)	0.06	0.094	0.003	-0.04	0.107	0.048	-0.083	0.022	-0.021	-0.004
XPO5 (UniProt Q9HAV4)	0.011	0.103	0.105	-0.005	0.011	0.016	0.023	-0.019	-0.024	-0.001
TMEM179B (UniProt Q7Z7N9)	0.042	-0.016	0.073	0.032	-0.009	0.034	-0.107	-0.032	-0.165	-0.005
